Assay outcomes: PubChem, National Center for Advancing Translational Sciences (NCATS)
Shown is part of a subset that was picked to be rich in hits.
APEX1 inh: qHTS Assay for Inhibitors of the Human Apurinic/apyrimidinic Endonuclease 1 (APE1); Potency, µM (top dose mostly 65.8 µM), without a hit: top-dose activity change, negative = inhibition, actives largely listed as inhibitors; AID 2517, 2012; recombinant APE1, TAMRA/BHQ-2 abasic DNA cleavage fluorescence; 350,000 compounds, 0.35% hits;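 note: plate controls were vehicle for no effect and reference inhibitor for full effect; nearly all actives have a fitted effect of over 55% in size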
Target sequence (P27695 whole entry, looked up): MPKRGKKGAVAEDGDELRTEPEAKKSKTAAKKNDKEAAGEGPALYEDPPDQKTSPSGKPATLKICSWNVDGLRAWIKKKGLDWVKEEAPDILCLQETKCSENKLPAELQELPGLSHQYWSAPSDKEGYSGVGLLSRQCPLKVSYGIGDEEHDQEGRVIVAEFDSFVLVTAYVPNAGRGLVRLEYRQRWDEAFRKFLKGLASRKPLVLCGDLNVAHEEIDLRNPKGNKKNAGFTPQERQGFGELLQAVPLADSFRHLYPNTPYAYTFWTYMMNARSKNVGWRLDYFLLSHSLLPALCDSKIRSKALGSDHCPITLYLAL
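APE1 at 0.75 nM final was preincubated with compound 15 min at room temperature, then 50 nM double-stranded THF abasic-site substrate (5'-TAMRA/3'-BHQ-2) was added. Fluorescence (ex 525/em 598 nm) was read kinetically; third-minus-first read gave activity.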
RECQ1 helicase: qHTS Assay for Inhibitors of RecQ-Like Dna Helicase 1 (RECQ1); Potency, µM (series often up to 57.3 µM), for the others: at the highest dose activity, negative = inhibition, hits mostly inhibitors; 240,000 compounds, 0.54% hits; RECQ1 DNA unwinding, red fluorescence kinetic read;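 note: plate controls were vehicle for no effect and no enzyme for full effect; nearly all actives have a fitted effect of over 30% in size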
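50 nM RECQ1T1 preincubated 15 min with compound in Tris pH 8.0 buffer with MgCl2, DTT, Tween-20 and 2.5 ug/ml poly(dI-dC); started with 200 nM TAMRA/BHQ-2 forked duplex and 2 mM ATP. Unwinding read as fluorescence (525/598 nm), two reads 2 h apart.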
BLM helicase inh: qHTS Assay for Inhibitors of Bloom's syndrome helicase (BLM); RecQ-like DNA helicase BLM (Homo sapiens), P54132; recombinant BLM DNA unwinding, fluorescence dequenching; Potency, µM (top dose mostly 56.1 µM), for inactives: at the top dose activity change, negative = inhibition, actives largely listed as inhibitors; 350,000 compounds, 0.2% hits; AID 2528, 2010;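 note: plate controls were vehicle for no effect and no enzyme for full effect; nearly all actives have a fitted effect of over 35% in size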
JMJD2E inh: qHTS Assay for Inhibitors of Human Jumonji Domain Containing 2E (JMJD2E). 230,000 compounds, 1.6% hits. Potency, µM (highest dose often 57.1 µM), for inactives: top-dose activity change, negative = inhibition, hits mostly inhibitors. JMJD2E catalytic domain, FDH-coupled NADH fluorescence (FDH is formaldehyde dehydrogenase);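 note: 0% = wells with enzyme and -100% = buffer wells without enzyme; nearly all actives have a fitted effect of over 50% in size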
Target sequence (B2RXH2 1-337 limits assumed): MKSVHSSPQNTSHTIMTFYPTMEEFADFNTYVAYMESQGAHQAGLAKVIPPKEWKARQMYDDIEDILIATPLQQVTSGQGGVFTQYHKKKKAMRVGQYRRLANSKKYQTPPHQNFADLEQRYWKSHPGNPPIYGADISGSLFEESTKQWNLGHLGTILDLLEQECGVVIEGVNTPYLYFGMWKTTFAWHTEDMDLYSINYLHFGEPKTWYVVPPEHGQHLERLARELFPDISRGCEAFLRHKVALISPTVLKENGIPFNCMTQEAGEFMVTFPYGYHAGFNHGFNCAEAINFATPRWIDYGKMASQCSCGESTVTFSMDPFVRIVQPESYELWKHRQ
L3MBTL1 inh: qHTS Assay for the Inhibitors of L3MBTL1; Potency, µM (titrated, usually from 57.1 µM), without a hit: at the top dose activity, negative = inhibition, most hits filed as inhibitors; 230,000 compounds, 0.66% hits; AlphaScreen L3MBTL1–H3K9me1 peptide binding; note: nearly all actives have a fitted effect of over 60% in size
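AlphaScreen assay: L3MBTL1 (50 nM final) was preincubated 30 min at room temperature with biotinylated H3(1-15)K9me1 peptide (75 nM final), then 30 min with library compounds; streptavidin donor and nickel chelate acceptor beads (10 ug/mL final) added, 30 min dark.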
* = called active by the depositor; i = inactive; u = inconclusive; x = no result given; ! = not active in a repeat; [ ] = dose if it differs, or a comment. Unless noted, calls come from the whole dose curve; as a rule, active = well fitted curve in the direction sought with a large enough effect; inconclusive = small, poorly fitted or top-dose-only effect, or another doubt; inactive = no such curve, though single readings can be large; an effect the other way counts as inactive or inconclusive. Unless noted, % is set by controls: 0 for no effect and ±100 for the full control effect; potency is the fitted concentration of half-maximal effect.

SMILES	APEX1 inh	RECQ1 helicase	BLM helicase inh	JMJD2E inh	L3MBTL1 inh
CC(Oc1ccc(Cl)cc1)C(=O)NNC(=S)NC(=O)c1ccco1 (centres undefined)	0%	0%	2%	20µM*	7%
Cc1cccc(NC2=C/C(=N/S(=O)(=O)c3cccs3)c3ccccc3C2=O)c1	31%	i	-12%	3%	1.6µM*
CC(/C=C/c1ccc(C)o1)=C\C(=O)O	0%	-7%	2%	u	4%
CC1=C(c2ccc(C(C)C)cc2)S(=O)(=O)N=C1N1CCC(C(=O)NCCc2ccco2)CC1	x	x	-6%	x	x
CC(=O)NC1CCCN(O)C(=O)/C=C(\C)CCOC(=O)C(NC(C)=O)CCCN(O)C(=O)/C=C(\C)CCOC(=O)C(NC(C)=O)CCCN(O)C(=O)/C=C(\C)CCOC1=O (centres undefined)	-2%	-6%	-1%	7.9µM*	26%
CCOC(=O)c1c(C)oc2c1c(CN1CCN(C(=O)OCC)CC1)c(O)c1ccccc12	-4%	-11%	-9%	25µM*	-15%
c1ccc(-c2csc3ncnc(N4CCN(Cc5ccc6c(c5)OCO6)CC4)c23)cc1	13%	x	-2%	x	x
CCCSc1oc(-c2ccco2)nc1S(=O)(=O)c1ccccc1	-5%	-6%	-1%	-26%	2%
CCCN1C(=O)S/C(=C/c2ccc(N3CCOCC3)o2)C1=O	-3%	-3%	0%	8.9µM*	17%
COc1ccc(/C=N/N=C2/NC(=O)CC(C(=O)O)S2)cc1 (centres undefined)	5%	-5%	1%	-4%	5%
CCC(=O)Oc1c(C(=O)CC)cc2c(C)cc(=O)oc2c1C	-3%	-4%	-6%	3%	0%
CCN(CC)S(=O)(=O)c1ccc(N/N=C(\C)c2ccc(OC)cc2O)nc1	-8%	-12%	-10%	32µM*	x
Oc1ccc(/C=N/N=C/c2ccc(O)c(O)c2)cc1O	u	x	u	x	8.9µM*
O=C(O)c1cccc(-c2ccc(/C=N/Nc3nn[nH]n3)o2)c1	-17%	1%	6%	u	20µM*
O=c1cnnc(N/N=C/c2ccccn2)[nH]1	1%	i	-2%	3.5µM*	x
O=C(N/N=C/c1cn(-c2cccs2)nc1-c1ccccc1)c1ccccc1O	2%	-2%	20µM*	5%	6%
O=C(Nc1cccc(C(F)(F)F)c1)c1cccnc1N1CCCC1	-3%	-16%	-4%	-10%	4%
O=C1/C(=C/c2cccc([N+](=O)[O-])c2)Oc2cc(O)ccc21	-17%	x	-4%	x	x
COc1cc(OC)c(N(C)S(=O)(=O)c2cccc(C(=O)Nc3nnc(C4CC4)s3)c2)cc1Cl	-2%	-2%	-1%	u	x
COc1ccc(NC(=O)CSc2nnc(-c3ccco3)c(-c3ccco3)n2)cc1OC	-8%	x	-15%	x	x
C/C(=N\Nc1ccc2nncn2n1)c1ccccn1	2%	-3%	2%	10µM*	25µM*
CC(C)(C)c1ccc(C(=O)NCC(=O)OCC(=O)NC(=O)NC2CCCC2)cc1	-2%	x	x	x	3%
CCCCC[C@H](O)/C=C/C1=C(CCCCCCC(=O)O)C(=O)CC1	-9%	10µM*!	29%	-8%	u
CCCn1c(Nc2nc3ccccc3n2C)nc2ccccc21	5%	5%	-10%	u	18µM*
O=C(O)C1(C(=O)O)CCC1	5%	x	x	x	9%
SMILES	APEX1 inh	RECQ1 helicase	BLM helicase inh	JMJD2E inh	L3MBTL1 inh
CC(C)c1ccc(N2C(=O)/C(=C/N(C)C)SC2=S)cc1	28µM*	32µM*	35%	-4%	x
COc1ccc2c(c1)OC/C(=C\c1ccc(OC)c(O)c1)C2=O	u	-1%	-12%	20µM*	x
O=C1NC(=O)/C(=C/c2ccc(-c3cccc([N+](=O)[O-])c3)o2)S1	13µM*	x	u	x	-1%
CCOC(=O)c1ccc(NC(=O)Nc2ccc(F)cc2)cc1	-2%	-17%	-4%	3%	x
CCOC(=O)c1sc(Nc2ccc(OCC)cc2)nc1C	-7%	-5%	-6%	u	-9%
O/C=c1\ccc2cccc3nc(C(F)(F)F)nc1c23	-27%	x	14µM*	x	x
O=C(c1cccs1)N1CCCC(c2nc3c(nnn3Cc3ccccc3)c(=O)[nH]2)C1 (centres undefined)	1%	-4%	-6%	1%	x
Cc1[nH][nH]c(=O)c1C(c1ccc(-c2ccccc2C(=O)O)o1)c1c(C)[nH][nH]c1=O	u	i	u	23%	32µM*
COC(=O)C(N)Cc1ccc(O)cc1 (centres undefined)	-1%	-10%	-4%	1%	x
O=C(O)c1cccc(N/N=C/c2ccc(OC(F)(F)F)cc2)c1	35%	x	1%	x	x
O=C(O)c1ccc2ncsc2c1	2%	i	-7%	14µM*	10µM*
Cc1ccc(S(=O)(=O)Nc2ccc3c(c2)nc(C)n3C)cc1	3%	-6%	-3%	10%	3%
CC(C)C(=O)N(c1ccc2oc(=O)sc2c1)S(=O)(=O)c1cccs1	1%	7%	-1%	-2%	-6%
CCOC(=O)c1ccc(CC(=O)c2oc3cc(O)ccc3c2C)o1	-3%	-4%	-14%	u	-11%
Cc1cccc(N2CCN(C(=O)c3ccc4c(c3)NC(=O)C(CSCc3ccc(F)cc3)N4)CC2C)c1 (centres undefined)	16%	x	-3%	x	x
COc1ccc(NC(=O)CCSc2nc(-c3ccc(OC)cc3)cc(C(F)(F)F)n2)cc1	x	x	-4%	x	x
CCOc1ccc(NC(c2ccccc2)P(=O)(OC)OC)cc1 (centres undefined)	37%	x	-7%	x	-25%
CCOC(=O)/C(=C\C=C1/Sc2cc(OCC)c(OCC)cc2N1CC)C(C)=O	15%	-15%	-8%	-5%	-13%
C=C(C)C(=O)NNc1ccccc1	0%	-24%	-3%	14µM*	8%
